For some of these results: Entries with a potency or affinity are not part of this list. Active and inactive are the calls of the source. Unless noted, the rule behind the calls is not given here.
What was measured:
[1] = antimalarial activity against Dd2 strain (AID 2302;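 active = growth inhibition above 50% at the single 2 µM test dose, taken to imply half-maximal potency below 2 µM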;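 note: 0% = DMSO untreated growth and 100% = chloroquine plus artemisinin killed control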); details: P. falciparum Dd2 in RBCs, LDH growth readout, 72 h; at 2 µM; stronger effect = higher value
[2] = human hepatoma cell viability loss – ATP luminescence, cytotoxicity control for P. falciparum antimalarial project, primary screen (AID 2303;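 active = inhibition above 50%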;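 note: 0% = DMSO wells and 100% = digitonin-killed cells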); details: HepG2 viability, 24-48 h, at 10 µM, stronger effect = higher value
[3] = target: L-lactate dehydrogenase (Plasmodium falciparum (isolate CDC / Honduras)) (UniProt Q27743); test: PfLDH activity inhibition – cell lysate, 3D7 strain, counter-screen for P. falciparum growth inhibition project (AID 2304);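 note: 0% = vehicle and 100% = reference inhibitor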; details: P. falciparum 3D7 crude extract, LDH APAD/NBT absorbance; at 2 µM; stronger effect = higher value
[4] = inhibition of 3D7 malaria parasite growth – strain 3D7 (AID 2306);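 note: 0% = DMSO wells and 100% = chloroquine plus artemisinin control wells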; details: P. falciparum 3D7 erythrocytic growth, LDH absorbance, 72 h; at 2 µM; stronger effect = higher value
[5] = target: Calcium-dependent protein kinase 1 (Plasmodium falciparum (isolate 3D7)) (UniProt P62344); test: PfCDPK1 kinase inhibitors, biochemical, TCAMS library (AID 1159585; cut-off not given, nearly all actives have IC50 up to about 0.98 µM;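 note: inhibitors leave more ATP so luminescence rises with inhibition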); details: recombinant PfCDPK1, Kinase-Glo ATP depletion luminescence
[6] = target: Plasmodium falciparum protein kinase 6 (PK6, PF3D7_1337100) (UniProt Q8IDW1); test: PfPK6 kinase inhibitors, biochemical, TCAMS library (AID 1159586); details: recombinant PfPK6, Kinase-Glo ATP depletion luminescence
[7] = target: Protein kinase 7 (PK7), Plasmodium falciparum 3D7 (PF3D7_0213400) (UniProt Q7YTF7); test: inhibition of Plasmodium PK7 catalytic activity – biochemical, TCAMS antimalarial set, Kinase-Glo luminescence (AID 1159587); details: recombinant PfPK7, Kinase-Glo ATP depletion luminescence
[8] = target: Calcium-dependent protein kinase 4 (Plasmodium falciparum (isolate 3D7)) (UniProt Q8IBS5); test: PfCDPK4 kinase inhibitors, biochemical, TCAMS library (AID 1159588; cut-off not given, nearly all actives have IC50 up to about 0.91 µM); details: recombinant PfCDPK4, Kinase-Glo ATP depletion luminescence
Calcium-dependent protein kinase 4 (Plasmodium falciparum (isolate 3D7)), sequence (Q8IBS5 whole entry, looked up): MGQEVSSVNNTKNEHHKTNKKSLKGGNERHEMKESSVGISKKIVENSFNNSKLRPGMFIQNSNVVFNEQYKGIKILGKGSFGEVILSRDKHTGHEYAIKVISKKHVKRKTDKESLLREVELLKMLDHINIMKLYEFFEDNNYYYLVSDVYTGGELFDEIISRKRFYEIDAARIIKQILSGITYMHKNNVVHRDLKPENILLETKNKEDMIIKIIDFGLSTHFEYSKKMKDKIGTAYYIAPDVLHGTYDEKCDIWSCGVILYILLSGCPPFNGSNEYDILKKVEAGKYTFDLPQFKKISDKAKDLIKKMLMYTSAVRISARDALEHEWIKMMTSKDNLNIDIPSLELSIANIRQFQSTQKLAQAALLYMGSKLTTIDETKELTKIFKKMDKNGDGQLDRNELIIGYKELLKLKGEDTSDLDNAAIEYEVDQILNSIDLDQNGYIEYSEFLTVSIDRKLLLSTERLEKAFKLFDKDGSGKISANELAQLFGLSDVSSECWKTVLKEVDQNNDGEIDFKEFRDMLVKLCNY

Calcium-dependent protein kinase 1 (Plasmodium falciparum (isolate 3D7)), sequence (P62344 whole entry, looked up): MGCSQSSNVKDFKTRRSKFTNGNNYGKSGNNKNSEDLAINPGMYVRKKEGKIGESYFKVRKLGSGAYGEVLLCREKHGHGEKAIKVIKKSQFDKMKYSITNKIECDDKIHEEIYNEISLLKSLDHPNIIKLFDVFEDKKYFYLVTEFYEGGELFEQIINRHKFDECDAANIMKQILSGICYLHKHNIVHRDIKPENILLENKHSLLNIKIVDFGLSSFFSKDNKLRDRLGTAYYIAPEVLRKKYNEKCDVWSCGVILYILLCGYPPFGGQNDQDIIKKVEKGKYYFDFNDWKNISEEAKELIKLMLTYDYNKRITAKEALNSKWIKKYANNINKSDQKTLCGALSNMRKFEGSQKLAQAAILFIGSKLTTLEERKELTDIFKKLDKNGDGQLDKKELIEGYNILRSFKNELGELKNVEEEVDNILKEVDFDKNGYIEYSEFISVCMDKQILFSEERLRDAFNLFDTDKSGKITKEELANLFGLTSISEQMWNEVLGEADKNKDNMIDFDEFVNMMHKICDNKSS
Plasmodium falciparum protein kinase 6 (PK6, PF3D7_1337100), sequence (Q8IDW1 1-305): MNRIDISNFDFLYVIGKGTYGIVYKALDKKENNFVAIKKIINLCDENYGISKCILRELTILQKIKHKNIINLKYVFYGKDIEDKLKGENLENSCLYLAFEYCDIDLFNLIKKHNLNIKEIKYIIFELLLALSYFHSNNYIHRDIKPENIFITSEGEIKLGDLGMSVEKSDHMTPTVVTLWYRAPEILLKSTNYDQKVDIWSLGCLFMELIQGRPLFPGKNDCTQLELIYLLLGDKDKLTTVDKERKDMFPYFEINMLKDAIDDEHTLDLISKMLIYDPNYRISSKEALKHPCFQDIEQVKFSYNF
Protein kinase 7 (PK7), Plasmodium falciparum 3D7 (PF3D7_0213400), sequence (Q7YTF7 1-343): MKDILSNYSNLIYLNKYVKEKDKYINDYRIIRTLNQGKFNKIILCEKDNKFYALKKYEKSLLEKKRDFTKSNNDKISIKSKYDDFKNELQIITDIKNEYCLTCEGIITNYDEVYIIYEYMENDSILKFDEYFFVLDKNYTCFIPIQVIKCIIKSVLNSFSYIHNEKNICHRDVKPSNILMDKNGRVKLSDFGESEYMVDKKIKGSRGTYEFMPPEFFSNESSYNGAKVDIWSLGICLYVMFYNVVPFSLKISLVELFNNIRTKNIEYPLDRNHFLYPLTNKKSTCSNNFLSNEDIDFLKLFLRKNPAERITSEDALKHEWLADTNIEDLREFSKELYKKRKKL
L-lactate dehydrogenase (Plasmodium falciparum (isolate CDC / Honduras)), sequence (Q27743 whole entry, looked up): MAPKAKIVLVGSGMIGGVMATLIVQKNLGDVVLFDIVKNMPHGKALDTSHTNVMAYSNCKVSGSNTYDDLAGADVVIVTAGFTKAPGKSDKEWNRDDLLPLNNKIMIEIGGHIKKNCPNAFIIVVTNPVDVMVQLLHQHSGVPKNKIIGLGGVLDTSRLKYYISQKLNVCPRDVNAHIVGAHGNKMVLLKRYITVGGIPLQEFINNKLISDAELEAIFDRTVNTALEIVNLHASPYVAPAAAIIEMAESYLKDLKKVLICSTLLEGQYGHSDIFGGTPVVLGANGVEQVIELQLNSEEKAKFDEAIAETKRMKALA

COc1ccc2ncc(C#N)c(CCN3CCC(NCc4ccc5c(n4)NC(=O)CS5)CC3)c2n1
active: growth inhibition [4] 89%
inactive: growth inhibition [1] 17% | inhibition [2] 9% | inhibition [3] -1% | outcome [5] | outcome [6] | outcome [7] | outcome [8]

Cc1ccc2ncc(Cl)c(CCN3CCC(NCc4ccc5c(n4)NC(=O)CS5)CC3)c2n1
inactive: growth inhibition [1] 12% | inhibition [2] 13% | inhibition [3] -3% | outcome [5] | outcome [6] | outcome [7] | outcome [8]
active: growth inhibition [4] 90%

CCOc1ccc(C(=O)Nc2ccc(-c3nc4ccccc4[nH]3)cc2)cc1[N+](=O)[O-]
inactive: inhibition [2] 22% | inhibition [3] 4% | outcome [5] | outcome [6] | outcome [7] | outcome [8]
active: growth inhibition [1] 70% | growth inhibition [4] 100%

Cc1ccc(NC(=O)N2CCC(n3c(-c4ccccc4)nc4cccnc43)CC2)cc1F
active: growth inhibition [1] 85% | growth inhibition [4] 96%
inactive: inhibition [2] 23% | inhibition [3] 2% | outcome [5] | outcome [6] | outcome [7] | outcome [8]

Oc1ccc2ccccc2c1CNCC1CCCCC1
inactive: inhibition [2] -12% | inhibition [3] -5% | outcome [5] | outcome [6] | outcome [7] | outcome [8]
active: growth inhibition [1] 93% | growth inhibition [4] 98%

CC(C)C[C@H](NC(=O)c1cc2ccccc2s1)C(=O)N[C@H]1CCN(Cc2ccc(OCCCN(C)C)c(Cl)c2)C1
active: growth inhibition [1] 89% | inhibition [2] 83% | growth inhibition [4] 100%
inactive: inhibition [3] 1% | outcome [5] | outcome [6] | outcome [7] | outcome [8]

CCCc1cc(OC)c(CC2c3cccc(O)c3CCN2C)cc1OC (stereo not drawn)
inactive: inhibition [2] 3% | inhibition [3] 0% | outcome [5] | outcome [6] | outcome [7] | outcome [8]
active: growth inhibition [1] 99% | growth inhibition [4] 100%

Cc1cc(NCCc2cccc(F)c2)nc(/N=C(\N)Nc2cccc(C(F)(F)F)c2)n1
inactive: inhibition [2] 42% | inhibition [3] -1% | outcome [5] | outcome [6] | outcome [7] | outcome [8]
active: growth inhibition [1] 99% | growth inhibition [4] 102%

COc1ccc(C=C2SC(=N)N(c3ccccc3OC)C2=O)cc1
active: growth inhibition [1] 95% | growth inhibition [4] 97%
inactive: inhibition [2] 47% | inhibition [3] 3% | outcome [5] | outcome [6] | outcome [7] | outcome [8]

CCCC(C)Nc1nc(C)cc(N[C@@H](Cc2ccccc2)C(=O)NCCc2ccccc2)n1 (stereo partly drawn)
active: growth inhibition [1] 68% | growth inhibition [4] 97%
inactive: inhibition [2] 11% | inhibition [3] -3% | outcome [5] | outcome [6] | outcome [7] | outcome [8]

O=C(c1cc(C(=O)NC2CCCCC2)c(=O)n(C2CCCCC2)c1)c1cc(F)ccc1O
active: growth inhibition [1] 98% | growth inhibition [4] 99%
inactive: inhibition [2] 22% | inhibition [3] -2% | outcome [5] | outcome [6] | outcome [7] | outcome [8]

O=C(/C=C/c1ccccc1Cl)Nc1ccc(Br)c(OCCN2CCCCC2)c1
inactive: growth inhibition [1] 25% | inhibition [2] 11% | inhibition [3] -4% | outcome [5] | outcome [6] | outcome [7] | outcome [8]
active: growth inhibition [4] 99%

CC[C@H](C)CNC(=O)c1cncc(-c2cccc(CN(C)C3CCN(C)CC3)c2)c1
active: growth inhibition [1] 59% | growth inhibition [4] 101%
inactive: inhibition [2] 9% | inhibition [3] 1% | outcome [5] | outcome [6] | outcome [7] | outcome [8]

COc1cc(OCCCCCCON2C(N)=NC(N)=NC2(C)C)cc(OC)c1OC
inactive: inhibition [2] 41% | inhibition [3] -5% | outcome [5] | outcome [6] | outcome [7] | outcome [8]
active: growth inhibition [1] 93% | growth inhibition [4] 94%

FC(F)(F)c1ccc2nc(-c3cccc(-c4ccc(CNCc5ccccc5)cc4)c3)[nH]c2c1
inactive: inhibition [2] 25% | inhibition [3] -4% | outcome [5] | outcome [6] | outcome [7] | outcome [8]
active: growth inhibition [1] 99% | growth inhibition [4] 101%

O=C(Nc1nc2cc(S(=O)(=O)NCCc3cccc(F)c3)ccc2n1CCCn1ccnc1)c1ccc(Cl)cc1
active: growth inhibition [4] 90%
inactive: growth inhibition [1] 8% | inhibition [2] -24% | inhibition [3] 0% | outcome [5] | outcome [6] | outcome [7] | outcome [8]

COc1ccc2c(NN=Cc3ccccc3Cl)cc(C)nc2c1
active: growth inhibition [1] 99% | growth inhibition [4] 101%
inactive: inhibition [2] 5% | inhibition [3] 2% | outcome [5] | outcome [6] | outcome [7] | outcome [8]

CC(C)(C)c1cc(C(=O)N2CCN(c3cnccn3)CC2)n(Cc2ccccc2)n1
active: growth inhibition [4] 92%
inactive: growth inhibition [1] 33% | inhibition [2] -1% | inhibition [3] -4% | outcome [5] | outcome [6] | outcome [7] | outcome [8]

O=C(Nc1cccc(CN2CCN(C(=O)c3cccc(F)c3)CC2)c1)c1ccco1
inactive: inhibition [2] 7% | inhibition [3] 4% | outcome [5] | outcome [6] | outcome [7] | outcome [8]
active: growth inhibition [1] 55% | growth inhibition [4] 88%

CCC[C@@H]([C@@H](CC1CCCCC1)C(=O)N[C@H](C(=O)Nc1nccs1)C(C)(C)SCCNC(=O)OCc1ccccn1)N(O)C=O
active: growth inhibition [1] 96% | growth inhibition [4] 99%
inactive: inhibition [2] 17% | inhibition [3] -5% | outcome [5] | outcome [6] | outcome [7] | outcome [8]

OC(c1cc(C(F)(F)F)nc2c(F)cccc12)C1CCCCN1 (stereo not drawn)
active: growth inhibition [1] 74% | growth inhibition [4] 98%
inactive: inhibition [2] -4% | inhibition [3] -2% | outcome [5] | outcome [6] | outcome [7] | outcome [8]

CC(C)CN(c1nc(C(=O)NNC(=O)[C@H](CC2CC2)NC(=O)c2cc3cc(OCCN4CCCCC4)ccc3o2)cs1)C1CC1
active: growth inhibition [1] 98% | growth inhibition [4] 97%
inactive: inhibition [2] 2% | inhibition [3] -4% | outcome [5] | outcome [6] | outcome [7] | outcome [8]

CC(Cc1ccc(C(=O)N2CCN(C(=O)c3ccc(CC(C)NCCc4cccc(Cl)c4)cc3)CC2)cc1)NCCc1cccc(Cl)c1 (stereo not drawn)
active: growth inhibition [1] 85% | inhibition [2] 99% | growth inhibition [4] 101%
inactive: inhibition [3] -4% | outcome [5] | outcome [6] | outcome [7] | outcome [8]

Cc1[nH]c(C)c(-c2ccc(C(=O)c3ccc(Cl)cc3)cc2)c(=O)c1Br
active: growth inhibition [1] 95% | growth inhibition [4] 97%
inactive: inhibition [2] 10% | inhibition [3] 4% | outcome [5] | outcome [6] | outcome [7] | outcome [8]

COc1ccc(NC(=O)/C=C/c2ccccc2Cl)cc1OCCN1CCC(N(C)C)CC1
active: growth inhibition [4] 89%
inactive: growth inhibition [1] 19% | inhibition [2] 18% | inhibition [3] -2% | outcome [5] | outcome [6] | outcome [7] | outcome [8]

OCCN1CCN(C2Cc3ccc(F)cc3Sc3ccc(Cl)cc32)CC1 (stereo not drawn)
active: inhibition [2] 56% | growth inhibition [4] 98%
inactive: growth inhibition [1] 26% | inhibition [3] 3% | outcome [5] | outcome [6] | outcome [7] | outcome [8]

Cc1cc(OCCN2CCCCC2)ccc1NC(=O)c1cccc2c(=O)n(Cc3ccc(Cl)cc3)cnc12
active: growth inhibition [1] 56% | inhibition [2] 100% | growth inhibition [4] 88%
inactive: inhibition [3] 0% | outcome [5] | outcome [6] | outcome [7] | outcome [8]

C=C[C@H]1CN(CCCCCCC)CC[C@H]1CC(=O)Nc1cnnc2ccc(OC)cc12
inactive: inhibition [2] 12% | inhibition [3] 3% | outcome [5] | outcome [6] | outcome [7] | outcome [8]
active: growth inhibition [1] 100% | growth inhibition [4] 101%

O=C(Nc1cccc(C(F)(F)F)c1)c1cccc2[nH]c(C(F)(F)F)nc12
inactive: inhibition [3] -7% | outcome [5] | outcome [6] | outcome [7] | outcome [8]
active: growth inhibition [1] 98% | inhibition [2] 81% | growth inhibition [4] 100%

O=C(NC1CC1)c1ccc(N2CCCCN2CCc2ccccc2)c(C(F)(F)F)c1
inactive: inhibition [2] -9% | inhibition [3] -4% | outcome [5] | outcome [6] | outcome [7] | outcome [8]
active: growth inhibition [1] 84% | growth inhibition [4] 98%

O=C(Nc1ccc(C(=O)N2CCN(CCN3CCN(c4cccc(C(F)(F)F)c4)CC3)CC2)cc1)c1cc(Cl)cc(Cl)c1
inactive: growth inhibition [1] 19% | inhibition [2] 23% | inhibition [3] 3% | outcome [5] | outcome [6] | outcome [7] | outcome [8]
active: growth inhibition [4] 100%

CCN1CCN(c2cc(C)c3cc(NC(=O)c4cccc(C(F)(F)F)c4)ccc3n2)CC1
active: growth inhibition [1] 85% | growth inhibition [4] 101%
inactive: inhibition [2] 24% | inhibition [3] 0% | outcome [5] | outcome [6] | outcome [7] | outcome [8]

O=S(=O)(NCCN1CCCC1)c1ccc(-c2ccc(CNCc3ccccc3)cc2)s1
inactive: growth inhibition [1] 17% | inhibition [2] 34% | inhibition [3] -5% | outcome [5] | outcome [6] | outcome [7] | outcome [8]
active: growth inhibition [4] 94%

CCCNCc1ccc(-c2ccc(CN(CCOC)C(=O)c3cscn3)cc2)nc1
inactive: growth inhibition [1] 16% | inhibition [2] 13% | inhibition [3] 2% | outcome [5] | outcome [6] | outcome [7] | outcome [8]
active: growth inhibition [4] 99%

CN1CCN(CCCN(Cc2ccc(-c3cccc(CNCc4ccc5c(c4)OCO5)c3)cc2)C(=O)Nc2ccccc2)CC1
inactive: inhibition [3] -7% | outcome [5] | outcome [6] | outcome [7] | outcome [8]
active: growth inhibition [1] 87% | inhibition [2] 51% | growth inhibition [4] 101%

O=C(Nc1ccc(Cl)cc1)c1ccc(CN2CCCN(Cc3cccc(F)c3)CC2)cc1
active: inhibition [2] 59% | growth inhibition [4] 91%
inactive: growth inhibition [1] 8% | inhibition [3] 6% | outcome [5] | outcome [6] | outcome [7] | outcome [8]

Cc1ccc(C2(CN3CCC(NC(=O)c4[nH]ncc4Cl)CC3)CCCCC2)cc1
inactive: inhibition [2] -11% | inhibition [3] -3% | outcome [5] | outcome [6] | outcome [7] | outcome [8]
active: growth inhibition [1] 96% | growth inhibition [4] 97%

Cc1cc(OCc2ccccc2)c(OCc2ccccc2)cc1C(O)CN(C)Cc1ccccc1 (stereo not drawn)
inactive: inhibition [2] 14% | inhibition [3] -2% | outcome [5] | outcome [6] | outcome [7] | outcome [8]
active: growth inhibition [1] 87% | growth inhibition [4] 96%

Nc1ccc2[nH]cc(C3CCN(CC4CCC(NC(=O)/C=C/c5ccc(Cl)c(Cl)c5)CC4)CC3)c2n1 (stereo not drawn)
inactive: inhibition [2] 18% | inhibition [3] 1% | outcome [5] | outcome [6] | outcome [7] | outcome [8]
active: growth inhibition [1] 93% | growth inhibition [4] 100%

O=C(Nc1cccc(C(F)(F)F)c1)Nc1ccc2nonc2c1
active: growth inhibition [1] 76% | growth inhibition [4] 98%
inactive: inhibition [2] -4% | inhibition [3] 5% | outcome [5] | outcome [6] | outcome [7] | outcome [8]

Cn1cnc(-c2ccc3c(c2)CCN(CCC2CCC(NC(=O)/C=C/c4ccc(F)cc4)CC2)CC3)c1 (stereo not drawn)
active: growth inhibition [4] 90%
inactive: growth inhibition [1] 18% | inhibition [2] 26% | inhibition [3] 4% | outcome [5] | outcome [6] | outcome [7] | outcome [8]

Source: PubChem BioAssay
